# Several values for one entry are separate records, joined by “and”; a condition that tells them apart may be missing. Equal entries are not always repeated. Records with an inconclusive call do not appear. More than one record can exist for a structure, and the calls need not agree. Activity calls are given as the source filed them. Rule for the calls, unless noted: active = hit-call score of the fitted dose curve at least 0.9, where 1 is the maximum; inactive = score below 0.9.
# Assays:
# [1] = BSK_BT_PBMCCytotoxicity: PBMC Cytotoxicity Assessment in the BioMAP Diversity Plus: BT Assay (AID 2284225); details: primary human B cells with PBMC;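 note: PBMC viability measured by Alamar Blue dye reduction fluorescence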
# In short: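 Primary human co-culture of B cells and PBMC, pre-dosed 1 h then activated with SEB and TSST-1. Cytotoxicity is taken from Alamar Blue dye reduction, added for 6 h at the end of a 90 h incubation.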
# [2] = read-out: Secreted IgG (sIgG), gene 3500; experiment: BSK_BT_sIgG: BioMAP Diversity Plus: BT Assay for Secreted IgG (sIgG) Biomarker Activity (AID 2284226); details: primary human B cells with PBMC
# In short: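 In this multiplexed co-culture system, ELISA quantifies sIgG 24 h post-treatment. Endpoint analysis uses positive fitting direction, DMSO negative control.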
# [3] = read-out: Interleukin 17A (IL17A), IL17A (gene 3605); experiment: BSK_BT_xIL17A: BioMAP Diversity Plus: BT Assay for Interleukin 17A (IL17A) Biomarker Activity (AID 2284229); details: primary human B cells with PBMC
# In short: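 Chemicals were added to a human B cell and PBMC co-culture. After 24 h, secreted IL-17A was measured with Luminex xMAP. Curves were fitted in the positive direction, with DMSO wells as baseline.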
# [4] = read-out: Tumor necrosis factor (Homo sapiens) (UniProt P01375); experiment: BSK_BT_xTNFa: BioMAP Diversity Plus: BT Assay for Tumor necrosis factor alpha (TNF-alpha) Biomarker Activity (AID 2284230); details: primary human B cells with PBMC
# In short: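 B cells with PBMC in co-culture, dosed and sampled at 24 h; secreted TNF-alpha measured by Luminex xMAP bead assay. Activity fitted in the gain direction against DMSO as negative control and baseline.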
# [5] = read-out: Vascular cell adhesion molecule 1 (VCAM1), VCAM1 (gene 7412); experiment: BSK_MyoF_VCAM1: BioMAP Diversity Plus: MyoF Assay for Vascular cell adhesion molecule 1 (VCAM1) Biomarker Activity (AID 2284231); details: primary human lung fibroblasts
# In short: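 Steps: fibroblasts from human lung exposed to compound; biomarker quantified by ELISA at 24 h; values analysed for upward change over the DMSO baseline.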
# [6] = read-out: Collagen I, COL1A1 (gene 1277); experiment: BSK_MyoF_CollagenI: BioMAP Diversity Plus: MyoF Assay for Collagen I Biomarker Activity (AID 2284238); details: primary human lung fibroblasts
# In short: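 Multiplexed primary human lung fibroblast system; Collagen I measured by ELISA at 24 h post-dose. Increases are referenced to DMSO.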
# [7] = read-out: Collagen III, COL3A1 (gene 1281); experiment: BSK_MyoF_CollagenIII: BioMAP Diversity Plus: MyoF Assay for Collagen III Biomarker Activity (AID 2284239); details: primary human lung fibroblasts
# In short: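 Compounds are added to primary human lung fibroblasts and left for 24 hours. Collagen III is then quantified by ELISA. Analysis takes DMSO as baseline and fits increases in signal.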
# [8] = read-out: Actin alpha 1 (ACTA1), ACTA1 (gene 58); experiment: BSK_MyoF_ACTA1: BioMAP Diversity Plus: MyoF Assay for Actin alpha 1 (ACTA1) Biomarker Activity (AID 2284244); details: primary human lung fibroblasts
# In short: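 MyoF fibroblast system (human lung); a-SMA quantified via ELISA at 24 h; DMSO-normalised, gain-of-signal endpoint.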
# [9] = read-out: Interleukin 2 (IL2), IL2 (gene 3558); experiment: BSK_BT_xIL2: BioMAP Diversity Plus: BT Assay for Interleukin 2 (IL2) Biomarker Activity (AID 2284245); details: primary human B cells with PBMC
# In short: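 Co-cultures of primary human B cells and PBMC are treated with chemical and sampled at 24 h. IL-2 secretion is quantified by Luminex xMAP, with DMSO-treated wells as baseline.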
# [10] = read-out: Basic fibroblast growth factor (bFGF), FGF2 (gene 2247); experiment: BSK_MyoF_bFGF: BioMAP Diversity Plus: MyoF Assay for Basic fibroblast growth factor (bFGF) Biomarker Activity (AID 2284246); details: primary human lung fibroblasts
# In short: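 Fibroblasts from human lung, 24 h dosing. bFGF by ELISA; gain of signal over DMSO.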
# [11] = read-out: Vascular cell adhesion molecule 1 (VCAM1), VCAM1 (gene 7412); experiment: BSK_BF4T_VCAM1: BioMAP Diversity Plus: BF4T Assay for Vascular cell adhesion molecule 1 (VCAM1) Biomarker Activity (AID 2284249); details: primary human bronchial epithelial cells with fibroblasts
# In short: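 Cell-surface VCAM-1 quantified by ELISA after 24 h chemical exposure of human bronchial epithelial/dermal fibroblast co-cultures, with SRB staining in parallel wells for cytotoxicity; DMSO baseline, positive-direction fitting.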
# [12] = read-out: Plasminogen activator inhibitor-1 (PAI1), SERPINE1 (gene 5054); experiment: BSK_MyoF_PAI1: BioMAP Diversity Plus: MyoF Assay for Plasminogen activator inhibitor-1 (PAI1) Biomarker Activity (AID 2284256); details: primary human lung fibroblasts;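 for outcome: PAI-1 protein level measured by ELISA in fibroblast cultures; PAI-1 read 24 h after compound addition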
# In short: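 Activity reflects increased PAI-1, determined by ELISA and compared with DMSO, in human lung fibroblasts treated for 24 h.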
# [13] = read-out: Interleukin-8 (IL8), CXCL8 (gene 3576); experiment: BSK_MyoF_IL8: BioMAP Diversity Plus: MyoF Assay for Interleukin-8 (IL8) Biomarker Activity (AID 2284261); details: primary human lung fibroblasts
# In short: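 In this multiplexed primary-cell system, fibroblasts from human lung are treated with chemicals, and IL-8 is detected by ELISA at 24 h, with DMSO serving as the negative reference.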
# [14] = read-out: Interleukin-8 (IL8), CXCL8 (gene 3576); experiment: BSK_BF4T_IL8: BioMAP Diversity Plus: BF4T Assay for Interleukin-8 (IL8) Biomarker Activity (AID 2284263); details: primary human bronchial epithelial cells with fibroblasts
# In short: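 Human bronchial epithelial cells with dermal fibroblasts co-culture; IL-8 measured by ELISA 24 hours after dosing, fitted vs DMSO. Cytotoxicity tracked in parallel cultures by SRB total-protein staining.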
# Decorin, DCN (gene 1634) = experiment: BSK_MyoF_Decorin: BioMAP Diversity Plus: MyoF Assay for Decorin Biomarker Activity (AID 2284265); details: primary human lung fibroblasts
# In short: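 Lung fibroblast cultures, 24 h chemical exposure. Decorin by ELISA, positive fitting direction, DMSO baseline.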
# PGR (gene 5241) [15] = molecular target: PGR (gene 5241) (UniProt P06401); experiment: TOX21_PR_BLA_Followup_Antagonist_ratio: Tox21 HEK293 Progesterone Receptor (PR) Antagonism Beta-lactamase Follow-Up Assay, Ratio (AID 2283934; active = hit-call score of the fitted dose curve at least 0.9, where 1 is the maximum;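 note: PR-UAS-bla HEK293T cells stimulated with 1 nM R5020 agonist for 16 hr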)
# Chain of PGR (gene 5241) (P06401 whole entry, looked up): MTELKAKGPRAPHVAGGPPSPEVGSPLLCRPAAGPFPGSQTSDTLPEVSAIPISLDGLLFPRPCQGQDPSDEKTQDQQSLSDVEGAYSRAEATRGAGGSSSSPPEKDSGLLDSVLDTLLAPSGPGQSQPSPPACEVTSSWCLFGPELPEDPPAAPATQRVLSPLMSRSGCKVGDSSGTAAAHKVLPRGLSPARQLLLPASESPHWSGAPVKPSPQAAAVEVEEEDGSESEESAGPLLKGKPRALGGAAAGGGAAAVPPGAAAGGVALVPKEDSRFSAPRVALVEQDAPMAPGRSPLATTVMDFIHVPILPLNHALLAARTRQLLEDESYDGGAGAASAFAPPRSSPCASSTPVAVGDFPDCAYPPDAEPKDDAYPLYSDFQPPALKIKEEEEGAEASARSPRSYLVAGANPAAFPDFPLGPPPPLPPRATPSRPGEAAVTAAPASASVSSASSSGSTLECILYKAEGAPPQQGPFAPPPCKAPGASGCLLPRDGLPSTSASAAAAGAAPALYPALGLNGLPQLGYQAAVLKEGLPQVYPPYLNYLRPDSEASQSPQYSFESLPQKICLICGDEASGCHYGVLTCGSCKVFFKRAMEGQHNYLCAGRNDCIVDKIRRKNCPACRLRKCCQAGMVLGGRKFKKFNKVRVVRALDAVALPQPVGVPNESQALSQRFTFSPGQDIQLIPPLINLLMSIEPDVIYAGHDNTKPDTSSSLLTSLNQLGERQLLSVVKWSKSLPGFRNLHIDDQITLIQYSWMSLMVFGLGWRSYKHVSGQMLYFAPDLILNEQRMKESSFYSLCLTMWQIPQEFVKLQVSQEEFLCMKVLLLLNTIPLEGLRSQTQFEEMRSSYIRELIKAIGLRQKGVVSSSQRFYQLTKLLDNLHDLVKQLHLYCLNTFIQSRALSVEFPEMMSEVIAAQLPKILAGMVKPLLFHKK
# In short: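 Measured in PR-UAS-bla HEK293T cells co-treated with compound and 1 nM promegestone for 16 hr; beta-lactamase ratio read after 2 h FRET substrate loading, with parallel CellTiter-Glo cytotoxicity.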
# [16] = TOX21_PR_BLA_Followup_Agonist_viability: Viability Assessment in the Tox21 HEK293 Progesterone Receptor (PR) Agonism Beta-lactamase Follow-Up Assay (AID 2283935; active = hit-call score of the fitted dose curve at least 0.9, where 1 is the maximum;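 note: signal loss means lower viability so actives are cytotoxic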)
# In short: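 Viability is read as CellTiter-Glo luminescence, where loss of signal indicates cytotoxicity. The cells are PR-UAS-bla HEK293T given compounds for 16 hr at 37C and 5% CO2, in the same wells used for the bla readout.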
# [17] = TOX21_PR_BLA_Followup_Antagonist_viability: Viability Assessment in the Tox21 HEK293 Progesterone Receptor (PR) Antagonism Beta-lactamase Follow-Up Assay (AID 2283936; active = hit-call score of the fitted dose curve at least 0.9, where 1 is the maximum;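 note: cells exposed to compound with R5020 agonist for 16 h; hits lower the luminescence signal meaning cytotoxicity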)
# In short: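 PR-UAS-bla HEK293T cells in medium with 2% charcoal-stripped FBS were treated with compounds plus R5020 for 16 hr at 37C. After the beta-lactamase read, CellTiter-Glo was added to the same wells and luminescence read after 30 min at room temperature.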
# PGR (gene 5241) [18] = molecular target: PGR (gene 5241) (UniProt P06401); experiment: TOX21_PR_LUC_Followup_Antagonist: Tox21 HEK293 Progesterone Receptor (PR) Antagonism Luciferase Follow-Up Assay (AID 2283938; active = hit-call score of the fitted dose curve at least 0.9, where 1 is the maximum;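 note: curve fitted upward as signal gain over DMSO baseline despite antagonist label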)
# In short: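 A follow-up to the PR bla screen using HEK293-PR-A-luc cells, multiplexed with cell viability to flag cytotoxicity. Reporter luminescence after 16 h compound exposure was analysed relative to DMSO.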
# THRB (gene 7068) = THRB (gene 7068) (UniProt P10828); experiment: TOX21_TRB_COA_Antagonist_Followup_ratio: Tox21 Thyroid Hormone Receptor beta Antagonism through Coactivator Recruitment Follow-Up Assay, Ratio (AID 2283967; active = hit-call score of the fitted dose curve at least 0.9, where 1 is the maximum)
# Chain of THRB (gene 7068) (P10828 whole entry, looked up, the tested form may be a part): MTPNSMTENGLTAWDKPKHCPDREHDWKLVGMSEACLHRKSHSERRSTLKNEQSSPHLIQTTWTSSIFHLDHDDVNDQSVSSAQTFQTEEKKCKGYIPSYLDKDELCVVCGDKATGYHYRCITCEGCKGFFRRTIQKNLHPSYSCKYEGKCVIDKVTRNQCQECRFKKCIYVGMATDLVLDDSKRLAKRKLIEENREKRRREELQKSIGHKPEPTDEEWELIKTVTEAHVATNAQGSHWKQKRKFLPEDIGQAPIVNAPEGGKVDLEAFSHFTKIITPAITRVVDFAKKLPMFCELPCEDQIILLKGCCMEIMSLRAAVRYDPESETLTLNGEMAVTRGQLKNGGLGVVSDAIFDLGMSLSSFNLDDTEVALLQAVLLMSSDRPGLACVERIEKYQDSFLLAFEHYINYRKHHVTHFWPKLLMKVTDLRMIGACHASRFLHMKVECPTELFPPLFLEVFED
# In short: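 GST-TRb LBD 5.0 nM + 0.10% BSA, compound added; fluorescein-SRC-2 peptide 200 nM, Tb-anti-GST Ab 2 nM. TR-FRET, ex 340 / em 520:495 ratio. Norm: DMSO 0%, T3 100%.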
# Chain of Tumor necrosis factor (Homo sapiens) (P01375 whole entry, looked up): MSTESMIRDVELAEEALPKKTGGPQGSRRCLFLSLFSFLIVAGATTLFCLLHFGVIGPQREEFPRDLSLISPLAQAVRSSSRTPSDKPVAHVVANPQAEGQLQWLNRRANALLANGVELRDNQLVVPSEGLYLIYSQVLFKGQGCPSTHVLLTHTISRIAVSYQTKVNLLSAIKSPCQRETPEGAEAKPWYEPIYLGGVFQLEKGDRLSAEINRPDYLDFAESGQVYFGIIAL
smiles,measurement,setting,value
OC(C(F)(F)F)(C(F)(F)F)C(O)(C(F)(F)F)C(F)(F)F,AC50,[1],55.4 µM (active) and 36.9 µM (active)
same,AC50,[2],9.13 µM (active) and 9.49 µM (active)
same,AC50,[3],31 µM (active) and 24 µM (active)
same,AC50,[4],41.9 µM (active) and 40.2 µM (active)
same,AC50,[5],45.7 µM (active) and 41.7 µM (active)
same,AC50,[6],46.2 µM (active) and 45.7 µM (active)
same,AC50,[7],41 µM (active) and 39.5 µM (active)
same,AC50,[8],26.7 µM (active) and 22.3 µM (active)
same,AC50,[9],46 µM (active) and 48.1 µM (active)
same,outcome,[10],inactive
same,AC50,[11],18.9 µM (active)
same,outcome,[11],inactive
same,AC50,[12],53.5 µM (active)
same,outcome,[13],inactive
same,AC50,[14],0.218 µM (active)
same,outcome,[14],inactive
same,AC50,"Decorin, DCN (gene 1634)",30 µM (active) and 46.7 µM (active)
COC(=O)/C=C\C(=O)OC,outcome,[1],inactive
same,AC50,[2],20 µM (active)
same,outcome,[3],inactive
same,outcome,[4],inactive
same,outcome,[5],inactive
same,outcome,[6],inactive
same,outcome,[7],inactive
same,outcome,[8],inactive
same,AC50,[9],12.8 µM (active)
same,outcome,[10],inactive
same,outcome,[12],inactive
same,outcome,[13],inactive
same,outcome,"Decorin, DCN (gene 1634)",inactive
Oc1ccc2c(c1)Cc1ccccc1-2,AC50,PGR (gene 5241) [15],29.4 µM (active)
same,outcome,[16],inactive
same,outcome,[17],inactive
same,AC50,PGR (gene 5241) [18],38.1 µM (active)
O=[Se](O)O,AC50,THRB (gene 7068),31.7 µM (active)
CC(O)(c1ccc(Cl)cc1)c1ccc(Cl)cc1,AC50,PGR (gene 5241) [15],46.1 µM (active)
same,outcome,[16],inactive
same,outcome,[17],inactive
same,AC50,PGR (gene 5241) [18],61.6 µM (active)
O=C(CCCCCCC(=O)Nc1ccccc1)NO,outcome,THRB (gene 7068),inactive
CC(COc1ccccc1)N(CCCl)Cc1ccccc1 (stereo not given),AC50,PGR (gene 5241) [15],31.6 µM (active)
same,outcome,[16],inactive
same,outcome,[17],inactive
same,outcome,PGR (gene 5241) [18],inactive
CO[C@H]1C[C@@H]2CC[C@@H](C)[C@@](O)(O2)C(=O)C(=O)N2CCCC[C@H]2C(=O)O[C@H]([C@H](C)C[C@@H]2CC[C@@H](O)[C@H](OC)C2)CC(=O)[C@H](C)/C=C(\C)[C@@H](O)[C@@H](OC)C(=O)[C@H](C)C[C@H](C)\C=C/C=C/C=C/1C,outcome,THRB (gene 7068),inactive

# From PubChem BioAssay (EPA / NIEHS)
